Holding throughout (assay): DAPPL (digital affinity profiling via proximity ligation, sequencing); 10 mM Tris-HCl pH 7.5, 50 mM NaCl, 1 mM DTT, 4% glycerol, room temperature, 30 min; GST-TFs on glutathione beads, 16-mer random dsDNA library, 0.1% formaldehyde crosslink after washing; high values mean tight binding
What all share (details): protein: recombinant; tags: N-terminal GST; dsDNA, one strand shown

Experiment [1] addresses T1, ERF (Homo sapiens, UniProt P50548 1-548).
T1 sequence: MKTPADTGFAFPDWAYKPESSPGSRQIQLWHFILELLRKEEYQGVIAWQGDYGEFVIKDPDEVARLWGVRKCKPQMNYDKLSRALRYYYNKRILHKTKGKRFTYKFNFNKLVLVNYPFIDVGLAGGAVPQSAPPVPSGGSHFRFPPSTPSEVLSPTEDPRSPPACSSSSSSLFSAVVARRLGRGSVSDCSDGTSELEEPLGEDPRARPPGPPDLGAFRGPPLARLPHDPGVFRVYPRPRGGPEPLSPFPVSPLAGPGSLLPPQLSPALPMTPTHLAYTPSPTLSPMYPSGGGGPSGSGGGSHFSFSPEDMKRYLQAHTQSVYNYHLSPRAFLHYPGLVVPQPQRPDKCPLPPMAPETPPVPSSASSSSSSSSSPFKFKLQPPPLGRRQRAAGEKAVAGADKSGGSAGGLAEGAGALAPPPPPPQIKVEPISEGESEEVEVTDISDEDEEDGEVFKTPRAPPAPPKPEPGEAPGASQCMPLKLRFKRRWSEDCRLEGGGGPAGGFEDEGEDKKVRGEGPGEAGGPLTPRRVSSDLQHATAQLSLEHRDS
In outline: (§1)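 Each value of binding signal is a hexamer's read frequency for a factor divided by the same hexamer's frequency in the tag-only sample. Barcoded, bead-captured GST fusions of human transcription factors made in yeast were pooled with that sample and incubated with 200 nmole of a random double-stranded 16-mer DNA library in Tris/NaCl/DTT/glycerol buffer at room temperature for 30 min. Washing, 0.1% formaldehyde crosslinking, proximity ligation, PCR and Illumina NextSeq500 sequencing followed.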

Experiment [2] addresses T2, ETV3L (Homo sapiens, UniProt Q6ZN32 1-361).
T2 sequence: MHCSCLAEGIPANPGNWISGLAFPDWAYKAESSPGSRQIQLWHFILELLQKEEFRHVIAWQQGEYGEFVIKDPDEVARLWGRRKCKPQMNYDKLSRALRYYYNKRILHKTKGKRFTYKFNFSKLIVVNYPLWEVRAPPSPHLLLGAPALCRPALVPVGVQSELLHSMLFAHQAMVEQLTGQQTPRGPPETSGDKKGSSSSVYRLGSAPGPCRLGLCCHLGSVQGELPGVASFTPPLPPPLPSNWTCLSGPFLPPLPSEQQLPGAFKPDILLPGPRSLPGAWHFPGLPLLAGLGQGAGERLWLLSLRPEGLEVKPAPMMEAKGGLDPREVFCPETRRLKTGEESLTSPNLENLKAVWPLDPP
A digest of the protocol:
as §1

For experiment [3], the target named is T3, ETS2 (Homo sapiens, UniProt P15036 1-469).
T3 sequence: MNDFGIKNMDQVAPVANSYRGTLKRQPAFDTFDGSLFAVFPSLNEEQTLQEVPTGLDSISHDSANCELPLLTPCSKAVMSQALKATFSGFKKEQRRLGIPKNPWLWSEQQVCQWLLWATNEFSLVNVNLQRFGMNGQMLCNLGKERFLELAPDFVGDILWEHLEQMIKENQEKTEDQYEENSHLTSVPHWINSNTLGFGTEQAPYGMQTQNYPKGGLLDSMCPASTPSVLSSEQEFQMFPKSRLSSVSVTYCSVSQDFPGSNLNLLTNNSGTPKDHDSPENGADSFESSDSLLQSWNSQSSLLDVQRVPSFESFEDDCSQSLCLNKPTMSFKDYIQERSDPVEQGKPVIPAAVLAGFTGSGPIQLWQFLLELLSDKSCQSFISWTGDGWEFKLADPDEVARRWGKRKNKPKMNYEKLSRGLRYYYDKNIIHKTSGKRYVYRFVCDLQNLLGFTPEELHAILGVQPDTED
A digest of the protocol:
as §1

In experiment [4] the target is T4, SPDEF (Homo sapiens, UniProt O95238 1-335).
T4 sequence: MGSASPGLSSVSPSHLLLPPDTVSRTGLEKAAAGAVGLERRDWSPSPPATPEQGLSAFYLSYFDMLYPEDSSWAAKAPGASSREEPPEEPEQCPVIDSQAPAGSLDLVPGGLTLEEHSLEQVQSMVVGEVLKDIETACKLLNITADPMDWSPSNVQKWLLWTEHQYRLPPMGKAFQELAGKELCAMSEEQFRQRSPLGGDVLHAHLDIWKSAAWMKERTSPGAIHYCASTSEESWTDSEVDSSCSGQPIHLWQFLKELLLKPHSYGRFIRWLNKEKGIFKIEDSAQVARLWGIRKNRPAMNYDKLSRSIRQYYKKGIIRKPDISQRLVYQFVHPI
A digest of the protocol: as §1

Experiment [5] has as its target T5, ETV7 (Homo sapiens, UniProt Q9Y603 1-341).
T5 sequence: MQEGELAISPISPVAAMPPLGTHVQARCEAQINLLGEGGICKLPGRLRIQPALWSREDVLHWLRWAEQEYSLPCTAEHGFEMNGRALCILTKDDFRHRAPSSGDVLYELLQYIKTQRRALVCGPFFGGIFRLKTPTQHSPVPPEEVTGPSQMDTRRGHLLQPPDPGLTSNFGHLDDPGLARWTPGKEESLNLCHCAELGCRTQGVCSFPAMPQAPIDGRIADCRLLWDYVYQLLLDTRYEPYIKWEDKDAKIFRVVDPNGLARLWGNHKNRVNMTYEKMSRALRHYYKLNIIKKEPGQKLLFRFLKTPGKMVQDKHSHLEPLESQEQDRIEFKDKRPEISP
In outline: as §1

Experiment [6] addresses T6, ETV3 (Homo sapiens, UniProt P41162-2 1-143).
T6 sequence: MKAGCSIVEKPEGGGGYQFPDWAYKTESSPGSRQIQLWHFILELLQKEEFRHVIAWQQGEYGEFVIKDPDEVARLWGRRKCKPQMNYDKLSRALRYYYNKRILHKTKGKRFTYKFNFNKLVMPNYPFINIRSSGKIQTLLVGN
In outline:
as §1

Experiment [7] concerns the target ETV6 (Homo sapiens, UniProt P41212 1-452). A digest of the protocol:
as §1

Experiment [8] addresses T7, ELF5 (Homo sapiens, UniProt Q9UKW6-2 1-255).
T7 sequence: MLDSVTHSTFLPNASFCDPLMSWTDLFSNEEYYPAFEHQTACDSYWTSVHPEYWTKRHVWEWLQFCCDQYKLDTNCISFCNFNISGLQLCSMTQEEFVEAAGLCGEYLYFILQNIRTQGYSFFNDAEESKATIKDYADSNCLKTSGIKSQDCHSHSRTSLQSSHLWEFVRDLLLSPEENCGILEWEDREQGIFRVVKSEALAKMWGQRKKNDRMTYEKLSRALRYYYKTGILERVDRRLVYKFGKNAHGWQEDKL
A digest of the protocol: as §1

The values below come from paper PMC7862700, “An all-to-all approach to the identification of sequence-specific readers for epigenetic DNA modifications on cytosine”.

ETV6, sequence (P41212 whole entry): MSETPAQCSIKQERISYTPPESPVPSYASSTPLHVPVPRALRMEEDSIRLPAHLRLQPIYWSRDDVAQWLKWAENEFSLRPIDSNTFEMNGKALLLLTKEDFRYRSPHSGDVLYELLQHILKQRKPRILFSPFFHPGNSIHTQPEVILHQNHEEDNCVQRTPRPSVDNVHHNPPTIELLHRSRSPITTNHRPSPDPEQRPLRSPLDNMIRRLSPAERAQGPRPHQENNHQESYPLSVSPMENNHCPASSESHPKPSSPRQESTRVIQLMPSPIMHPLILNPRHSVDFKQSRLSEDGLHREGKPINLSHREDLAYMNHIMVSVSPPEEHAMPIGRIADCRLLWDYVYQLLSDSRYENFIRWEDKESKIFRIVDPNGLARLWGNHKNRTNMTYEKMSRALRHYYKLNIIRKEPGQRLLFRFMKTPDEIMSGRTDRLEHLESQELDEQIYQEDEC

As to TGATCA, the binding signal in experiment [1] was 1.15 fold enrichment (6-mer frequency, TF over GST control); in experiment [2], 1.07 fold enrichment (6-mer frequency, TF over GST control); in experiment [3], 1.06 fold enrichment (6-mer frequency, TF over GST control); in experiment [4], 1.05 fold enrichment (6-mer frequency, TF over GST control); in experiment [5] it was 1.14 fold enrichment (6-mer frequency, TF over GST control); in experiment [6], 1.05 fold enrichment (6-mer frequency, TF over GST control).

GCCAAT: the binding signal in experiment [1] is 1.11 fold enrichment (6-mer frequency, TF over GST control); in experiment [2] it was 1.05 fold enrichment (6-mer frequency, TF over GST control); in experiment [3], 1.06 fold enrichment (6-mer frequency, TF over GST control); in experiment [4] it was 1.07 fold enrichment (6-mer frequency, TF over GST control); in experiment [5], 1.06 fold enrichment (6-mer frequency, TF over GST control); in experiment [6] it was 1.1 fold enrichment (6-mer frequency, TF over GST control).

Regarding TTAGAA, the binding signal in experiment [1] was 1.1 fold enrichment (6-mer frequency, TF over GST control); in experiment [2], 1.07 fold enrichment (6-mer frequency, TF over GST control); in experiment [3], 1.08 fold enrichment (6-mer frequency, TF over GST control); in experiment [4], 1 fold enrichment (6-mer frequency, TF over GST control); in experiment [5], 1.08 fold enrichment (6-mer frequency, TF over GST control); in experiment [6], 1.06 fold enrichment (6-mer frequency, TF over GST control). The binding signal in experiment [7] was 1.15 fold enrichment (6-mer frequency, TF over GST control).

With GATAGC, the binding signal was 1.15 fold enrichment (6-mer frequency, TF over GST control) in experiment [1]; 1.06 fold enrichment (6-mer frequency, TF over GST control) in experiment [2]; 1.12 fold enrichment (6-mer frequency, TF over GST control) in experiment [3]; 1.05 fold enrichment (6-mer frequency, TF over GST control) in experiment [4]; 1.06 fold enrichment (6-mer frequency, TF over GST control) in experiment [5]; 1.05 fold enrichment (6-mer frequency, TF over GST control) in experiment [6]. For the same sequence, in experiment [7], the binding signal is 1.03 fold enrichment (6-mer frequency, TF over GST control).

As for ACACCT, the binding signal in experiment [1] was 1.14 fold enrichment (6-mer frequency, TF over GST control); in experiment [2], 1.15 fold enrichment (6-mer frequency, TF over GST control); in experiment [3], 1.05 fold enrichment (6-mer frequency, TF over GST control); in experiment [4] it was 1.05 fold enrichment (6-mer frequency, TF over GST control); in experiment [5] it was 1.11 fold enrichment (6-mer frequency, TF over GST control); in experiment [6], 1.08 fold enrichment (6-mer frequency, TF over GST control). For the same sequence, the binding signal in experiment [7] was 1.06 fold enrichment (6-mer frequency, TF over GST control).

GTGCTA: the binding signal in experiment [1] was 1.02 fold enrichment (6-mer frequency, TF over GST control); in experiment [2] it was 1.04 fold enrichment (6-mer frequency, TF over GST control); in experiment [3] it was 1.13 fold enrichment (6-mer frequency, TF over GST control); in experiment [4] it was 1.12 fold enrichment (6-mer frequency, TF over GST control); in experiment [5] it was 1 fold enrichment (6-mer frequency, TF over GST control); in experiment [6], 1.11 fold enrichment (6-mer frequency, TF over GST control).

In the case of CCAAAC, the binding signal in experiment [1] is 1.08 fold enrichment (6-mer frequency, TF over GST control); in experiment [2] it was 1.12 fold enrichment (6-mer frequency, TF over GST control); in experiment [3], 1.1 fold enrichment (6-mer frequency, TF over GST control); in experiment [4] it was 1.11 fold enrichment (6-mer frequency, TF over GST control); in experiment [8], 1.09 fold enrichment (6-mer frequency, TF over GST control); in experiment [6] it was 1.11 fold enrichment (6-mer frequency, TF over GST control). Moreover, in experiment [7], the binding signal was 1.07 fold enrichment (6-mer frequency, TF over GST control).

On to CCACAA, for which the binding signal in experiment [1] was 1.24 fold enrichment (6-mer frequency, TF over GST control); in experiment [2], 1.26 fold enrichment (6-mer frequency, TF over GST control); in experiment [3] it was 1.23 fold enrichment (6-mer frequency, TF over GST control); in experiment [4], 1.14 fold enrichment (6-mer frequency, TF over GST control); in experiment [8], 1.18 fold enrichment (6-mer frequency, TF over GST control); in experiment [6], 1.12 fold enrichment (6-mer frequency, TF over GST control). In addition, in experiment [7], the binding signal is 1.18 fold enrichment (6-mer frequency, TF over GST control).
